Data taken from PubChem BioAssay (NCATS).
Values without a mark were called inactive. Inconclusive results are not listed. Entries that show only a call come without a potency. Calls of active or inactive are those of the source. Unless noted, calls follow the shape of the dose curve; as a rule, active = well fitted curve in the direction sought with a large enough effect; inconclusive = small, poorly fitted or top-dose-only effect, or another doubt; inactive = no such curve, though single readings can be large; an effect the other way counts as inactive or inconclusive.

Key:
[1] = qHTS Assay for Identification of Small Molecule Agonists for Thrombopoietin (TPO) Signaling Pathway (AID 917); details: TPO signaling pathway reporter cells, agonist qHTS, stimulated with TPO at its EC50; series mostly up to 38.5 µM
Procedure, shortened: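 Murine Ba/F3 cells stably expressing human TPO receptor and a Glycoprotein IIb promoter–luciferase reporter were IL-3-starved overnight, then treated with compounds plus TPO (26 pM final, its EC50) for 24 hrs at 37 C; luminescence was read.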

[2] = target: Muscarinic acetylcholine receptor M1 (Rattus norvegicus) (UniProt P08482); experiment: qHTS Assay for Antagonists of Acetylcholine Muscarinic M1 Receptor: Measurement of IP-One Response (AID 944); details: CHO-M1 cells, IP-One HTRF, antagonist mode; series mostly up to 46.1 µM; also: nearly all actives have a fitted effect of over 75% in size; also: potency is read from the fitted curve at half-maximal effect
Chain of Muscarinic acetylcholine receptor M1 (Rattus norvegicus) (P08482 whole entry, looked up): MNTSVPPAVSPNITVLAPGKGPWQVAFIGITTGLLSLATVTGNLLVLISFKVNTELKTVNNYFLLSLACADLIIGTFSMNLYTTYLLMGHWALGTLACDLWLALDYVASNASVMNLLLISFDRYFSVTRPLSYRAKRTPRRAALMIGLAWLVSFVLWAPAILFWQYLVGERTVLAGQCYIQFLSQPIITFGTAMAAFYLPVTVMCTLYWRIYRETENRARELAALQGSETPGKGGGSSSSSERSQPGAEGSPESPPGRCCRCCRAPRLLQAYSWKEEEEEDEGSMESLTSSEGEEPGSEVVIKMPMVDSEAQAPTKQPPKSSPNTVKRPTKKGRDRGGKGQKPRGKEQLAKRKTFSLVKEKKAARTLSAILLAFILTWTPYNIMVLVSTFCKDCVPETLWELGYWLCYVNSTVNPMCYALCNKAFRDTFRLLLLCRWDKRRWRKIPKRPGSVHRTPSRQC
Procedure, shortened: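 CHO cells expressing rat M1 receptor, recovered overnight, were pre-incubated 10 min with compound, then stimulated 30 min with carbachol at EC80 (200 nM) in LiCl-containing buffer, pH 7.4. IP1 accumulation was read by HTRF (620/665 nm).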

[3] = target: Pyruvate kinase (Leishmania mexicana) (UniProt Q27686); experiment: qHTS Validation Assay for Inhibitors of Leishmania Mexicana Pyruvate Kinase (AID 945); details: purified L. mexicana pyruvate kinase, enzyme activity, E451W mutant enzyme; series mostly up to 57.5 µM
Chain of Pyruvate kinase (Leishmania mexicana) (Q27686 2-499 E452W): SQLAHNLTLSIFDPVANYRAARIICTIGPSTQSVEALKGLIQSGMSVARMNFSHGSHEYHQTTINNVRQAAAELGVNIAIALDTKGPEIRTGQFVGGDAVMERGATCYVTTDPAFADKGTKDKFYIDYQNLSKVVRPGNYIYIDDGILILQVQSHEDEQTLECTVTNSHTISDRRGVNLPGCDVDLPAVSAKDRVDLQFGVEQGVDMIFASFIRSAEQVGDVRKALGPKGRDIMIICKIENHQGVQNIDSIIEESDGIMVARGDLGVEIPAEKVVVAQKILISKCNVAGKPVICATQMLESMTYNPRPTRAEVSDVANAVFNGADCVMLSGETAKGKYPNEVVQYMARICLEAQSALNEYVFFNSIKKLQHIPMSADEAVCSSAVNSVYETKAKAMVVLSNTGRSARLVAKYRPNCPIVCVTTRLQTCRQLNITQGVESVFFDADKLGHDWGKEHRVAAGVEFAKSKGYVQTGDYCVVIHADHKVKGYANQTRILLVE
Procedure, shortened: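 qHTS eight-point titrations against 0.2 nM LmPYK (E451W) in imidazole buffer pH 7.2 with 0.5 mM PEP, 0.1 mM ADP; 1 h, room temperature. Readout: PKLight luminescence, normalized to neutral DMSO wells.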

[4] = Cell Viability - LYMP2-001 (AID 921); details: LYMP2-001 lymphoblastoid cell viability; series mostly up to 92.2 µM; also: nearly all actives have a fitted effect of over 70% in size
Procedure, shortened: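 Human lymphoblastoid cells (Coriell), 2500 per well, were preincubated 5 hr at 37 C, then exposed to compounds in complete medium for 24 hr at 37 C. Cellular ATP was read by CellTiter-Glo luminescence; AC50 from Hill fits of concentration-response data.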

[5] = MultiTox-Fluor Cytotoxicity Assay - LYMP1-001 - Dead Cells (AID 946); details: LYMP1-001 lymphoblastoid cells, dead-cell protease fluorescence; series mostly up to 92.2 µM;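 also: cells exposed to compound for 16 h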
Procedure, shortened: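 In this qHTS, 15 uM tetraoctylammonium bromide defined 100% and DMSO defined basal activity. Lymphoblastoid cells (LYMP1-001, 2500 per well) received compound for 16 hr at 37 C before a fluorogenic dead-cell substrate readout at 485/520 nm.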

[6] = Confirmation and Secondary Assay for Modulators of Hemoglobin Beta Chain Splicing at IVS2 654 locus (AID 910); details: HeLa EGFP-654 splicing reporter, GFP fluorescence, 48 h; series mostly up to 46.1 µM;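 also: HeLa cells stably carrying EGFP split by mutant beta-globin IVS2-654 intron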
Procedure, shortened: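 HeLa cells stably expressing EGFP interrupted by β-globin IVS2-654 intron, seeded overnight in Opti-MEM/2% FCS, then treated 2 days at 37 °C. Restored splicing read as total peak GFP intensity per well by laser scanning cytometry (488 nm excitation, 500–520 nm emission); 500 nM antisense PNA as control.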

[7] = Confirmation and Secondary Assay for Modulators of Hemoglobin Beta Chain Splicing at IVS2 705 locus (AID 930); details: HeLa EGFP-705 splicing reporter, GFP fluorescence, 48 h; series mostly up to 46.1 µM;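 also: HeLa cells stably expressing the EGFP-705 splicing reporter; GFP fluorescence per well restored by corrected splicing of the IVS2-705 intron in EGFP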
Procedure, shortened: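 First, HeLa EGFP-705 cells are seeded at 500/well in Optimem with 2% FCS and left overnight. Next, compound or DMSO is added for 2 days. Finally wells are laser-scanned and total peak GFP intensity scored.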

[8] = qHTS Assay for Identification of Small Molecule Antagonists for Thrombopoietin (TPO) Signaling Pathway (AID 918); details: TPO-dependent cell signaling reporter, antagonist mode; also: potency is read from the fitted curve at half-maximal effect; nearly all actives have a fitted effect of over 60% in size
Procedure, shortened: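 Murine Ba/F3 cells stably expressing human TPO receptor and a Glycoprotein IIb promoter–luciferase reporter were IL-3-starved overnight, treated with compounds plus TPO (26 pM final, its EC50) for 24 hrs at 37 C, then read by luminescence.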

[9] = qHTS Assay for Identification of Small Molecule Agonists for Hypoxia Response Element Signaling Pathway (AID 914; active = well fitted activation curve with a large enough effect in the signal ratio, with a control signal flat, not every such curve was filed as active; the % refers to the signal ratio; also: potency is read from the fitted curve at half-maximal effect); details: ME-180 (cervical carcinoma) HRE-bla reporter, beta-lactamase ratio, CoCl2, 17 h; activation: active compounds read high
Procedure, shortened: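 Positive modulation of EC50 CoCl2-induced hypoxia response element signaling is measured in ME-180 cells with a beta-lactamase reporter. Compounds are titrated, incubation runs 17 hours, and %Activity derives from the blue/green ratio.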

[10] = target: Muscarinic acetylcholine receptor M1 (Rattus norvegicus) (UniProt P08482); experiment: qHTS Assay for Antagonists of Acetylcholine Muscarinic M1 Receptor: Kinetic Measurement of Intracellular Calcium Response (AID 943); details: M1-expressing cells, kinetic intracellular calcium fluorescence; series mostly up to 35.3 µM;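 also: Fluo-4 calcium signal as peak divided by basal fluorescence over 4 min; nearly all actives have a fitted effect of over 75% in size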
Procedure, shortened: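 CHO cells stably expressing rat M1 were loaded with no-wash Fluo-4 dye for 1 h at 37C, pre-incubated 10 min with compound, then challenged with EC80 carbachol (100 nM final); kinetic calcium read 4 min, peak/basal ratio.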

Structure (SMILES): CN(C)CCC[C@@]1(c2ccc(F)cc2)OCc2cc(C#N)ccc21
- outcome [1]: inactive
- Potency [2]: 10 µM (active)
- outcome [3]: inactive

Structure (SMILES): COc1cc([C@H]2Oc3cc([C@H]4Oc5cc(O)cc(O)c5C(=O)[C@@H]4O)ccc3O[C@@H]2CO)ccc1O
- outcome [4]: inactive
- outcome [5]: inactive

Structure (SMILES): CN(C)C(=O)Nc1ccc(Cl)c(Cl)c1
- outcome [6]: inactive
- outcome [7]: inactive

Structure (SMILES): CN1CCC[C@@H]1CCO[C@](C)(c1ccccc1)c1ccc(Cl)cc1
- Potency [8]: 10 µM (active)
- outcome [3]: inactive

Structure (SMILES): CN1CCC(OC(c2ccccc2)c2ccccc2)CC1
- outcome [6]: inactive
- outcome [7]: inactive

Structure (SMILES): CC(=O)NCCCCCC(=O)O
- outcome [6]: inactive
- outcome [7]: inactive

Structure (SMILES): CCOC(=O)[C@H](CCc1ccccc1)N[C@@H](C)C(=O)N1[C@H](C(=O)O)C[C@H]2CCCC[C@@H]21
- outcome [6]: inactive
- outcome [7]: inactive

Structure (SMILES): CC(C)(C)NC[C@H](O)COc1nsnc1N1CCOCC1
- outcome [1]: inactive
- Potency [2]: inactive
- outcome [3]: inactive

Structure (SMILES): CCCCC(CC)COC(=O)c1ccc(N(C)C)cc1 (centres undefined)
- outcome [4]: inactive
- outcome [5]: inactive

Structure (SMILES): COc1ccc(CN(CCN(C)C)c2ncccn2)cc1
- outcome [6]: inactive
- outcome [7]: inactive

Structure (SMILES): C=C[C@H]1CN2CC[C@H]1C[C@@H]2[C@@H](O)c1ccnc2ccc(OC)cc12
- outcome [4]: inactive
- outcome [5]: inactive

Structure (SMILES): CCc1cc(Cl)c(OC)c(C(=O)NC[C@@H]2CCCN2CC)c1O
- Potency [9]: 10 µM (active)

Structure (SMILES): CC(=O)Nc1ccc(S(=O)(=O)Nc2ccc([N+](=O)[O-])cc2)cc1
- outcome [6]: inactive
- outcome [7]: inactive

Structure (SMILES): C/C=C/c1ccc(O)c(OC)c1
- outcome [4]: inactive
- outcome [5]: inactive

Structure (SMILES): CN=C(N)NCCC[C@H](N)C(=O)O
- outcome [1]: inactive
- outcome [10]: inactive
- Potency [2]: inactive
- outcome [3]: inactive

Structure (SMILES): c1ccc(CC2=NCCN2)cc1
- outcome [6]: inactive
- outcome [7]: inactive

Structure (SMILES): CCN(CC)CCNc1ccc(CO)c2sc3ccccc3c(=O)c12
- outcome [6]: inactive
- outcome [7]: inactive

Structure (SMILES): NC(N)=NCc1cccc(I)c1
- outcome [10]: inactive
- Potency [2]: inactive
- outcome [3]: inactive

Structure (SMILES): Nc1ccc(S(=O)(=O)Nc2cnc3ccccc3n2)cc1
- outcome [6]: inactive
- outcome [7]: inactive

Structure (SMILES): NCCNc1cccc2ccccc12
- outcome [5]: inactive

Structure (SMILES): CCN(CC)CCOC(=O)C(Cc1cccc2ccccc12)CC1CCCO1 (centres undefined)
- outcome [6]: inactive
- outcome [7]: inactive

Structure (SMILES): CNCCc1ccccn1
- outcome [6]: inactive
- outcome [7]: inactive

Structure (SMILES): CCCCCN=C(N)N/N=C/c1c[nH]c2ccc(OC)cc12
- outcome [6]: inactive
- outcome [7]: inactive

Structure (SMILES): CC(=O)NO
- outcome [6]: inactive
- outcome [7]: inactive

Structure (SMILES): COc1ccc(-c2cc(C(F)F)nn2-c2ccc(S(N)(=O)=O)cc2)cc1F
- outcome [6]: inactive
- outcome [7]: inactive

Structure (SMILES): CC[N+](C)(CC)CCOC(=O)C(O)(c1ccccc1)C1CCCCC1 (centres undefined)
- activation [9]: 1.14%

Structure (SMILES): Nc1ccc(C(=O)NCC(=O)O)cc1
- outcome [6]: inactive
- outcome [7]: inactive

Structure (SMILES): O=C(O)CCC(=O)Nc1ccc(S(=O)(=O)Nc2nccs2)cc1
- outcome [6]: inactive
- outcome [7]: inactive

Structure (SMILES): COc1cc(N)c(Cl)cc1C(=O)NC1CCN(Cc2ccccc2)CC1
- outcome [6]: inactive
- outcome [7]: inactive

Structure (SMILES): CCOc1ccccc1C(N)=O
- outcome [4]: inactive
- outcome [5]: inactive

Structure (SMILES): NS(=O)(=O)Cc1noc2ccccc12
- outcome [1]: inactive
- outcome [10]: inactive
- Potency [2]: inactive
- outcome [3]: inactive

Structure (SMILES): CCCc1ncc(C[n+]2ccccc2C)c(N)n1
- outcome [6]: inactive
- outcome [7]: inactive

Structure (SMILES): OC[C@H]1O[C@@H]2O[C@H]3[C@H](O)[C@@H](O)[C@@H](O[C@H]4[C@H](O)[C@@H](O)[C@@H](O[C@H]5[C@H](O)[C@@H](O)[C@@H](O[C@H]6[C@H](O)[C@@H](O)[C@@H](O[C@H]7[C@H](O)[C@@H](O)[C@@H](O[C@H]8[C@H](O)[C@@H](O)[C@@H](O[C@H]1[C@H](O)[C@H]2O)O[C@@H]8CO)O[C@@H]7CO)O[C@@H]6CO)O[C@@H]5CO)O[C@@H]4CO)O[C@@H]3CO
- outcome [4]: inactive
- outcome [5]: inactive

Structure (SMILES): CN(C)CCOC(c1ccc(Cl)cc1)c1ccccn1 (centres undefined)
- outcome [6]: inactive
- outcome [7]: inactive

Structure (SMILES): CC(C(=O)O)c1cccc(Oc2ccccc2)c1 (centres undefined)
- outcome [6]: inactive
- outcome [7]: inactive
